Bioassay records deposited in PubChem BioAssay by several laboratories.
Sampled rows, rich in hits. Any-hit rate of the full collection: about 4.8%.
hgDAF12 agonist: hgDAF-12 agonism, primary luciferase screen | HEK293 GAL4-hgDAF12 UAS-luciferase reporter, agonist luminescence; normalized to butyrate control | activation, % at 6.8 µM | actives 1.8% (n = 370,000) | AID 687014;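 active = activation above a cutoff set at the mean of all screened compounds plus 3 SD, cut at about 10% in these data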;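 also: 0% = DMSO wells and 100% = sodium butyrate wells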
DAX1 inh-1: inhibitors of DAX1 repression of SF-1 activated StAR promoter; HEK293T StAR-luciferase reporter, SF-1/DAX-1 repression relief; inhibition, % at 6.8 µM; actives 1.1% (n = 370,000); AID 652010;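 active = inhibition above the mean over all tested compounds plus 3 SD, cut at about 3.6% in these data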;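 also: 0% = DAX-1 cells with DMSO and 100% = cells lacking DAX-1 with DMSO; higher inhibition means more luminescence from relief of DAX-1 repression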
DAX1 inh-2: inhibits human nuclear receptor DAX1; HEK293 Gal4-DAX1 luciferase reporter, luminescence; inhibition, % at 6.75 µM; actives 0.99% (n = 340,000); AID 504766;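 active = inhibition above the mean over all tested compounds plus 3 SD, cut at about 4.2% in these data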;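 also: 0% = DAX1-transfected cells with DMSO and 100% = empty-vector control cells with DMSO; inhibition shows as a rise in luminescence from relieved DAX1 repression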
Target sequence (P51843 207-470 limits assumed): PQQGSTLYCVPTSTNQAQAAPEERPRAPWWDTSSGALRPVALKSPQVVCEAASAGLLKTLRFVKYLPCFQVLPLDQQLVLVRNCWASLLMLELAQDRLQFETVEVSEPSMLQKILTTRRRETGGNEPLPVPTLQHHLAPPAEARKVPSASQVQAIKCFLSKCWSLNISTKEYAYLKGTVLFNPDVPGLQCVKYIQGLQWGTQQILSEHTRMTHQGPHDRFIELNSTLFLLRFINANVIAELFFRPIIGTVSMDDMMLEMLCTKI
hcDAF12 agonist: activates DAF-12 receptor from parasite H. contortus; HEK293 hcDAF-12 lit1-tk-luc reporter, luminescence; 0% DMSO, 100% Δ7-dafachronic acid; activation, % at 6.8 µM; actives 1.4% (n = 370,000); AID 652067;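 active = activation above the mean of all tested compounds plus 3 SD, cut at about 5.5% in these data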;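 also: 100% = response to 3 µM Δ7-dafachronic acid high control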
ssDAF-12 act: S. stercoralis DAF-12 activation, primary screen; HEK293 ssDAF-12/GRIP1 lit1-tk-luc reporter, luminescence; % of 3 µM dafachronic acid response; activation, % at 6.8 µM; actives 1% (n = 370,000); AID 652126;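 active = activation above the mean over all tested compounds plus 3 SD, cut at about 0.9% in these data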;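 also: 0% = DMSO-only wells and 100% = 3 µM delta7-dafachronic acid wells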
Rev-erbA mod: modulates human Rev-erb alpha binding to DNA. AID 1259318. Rev-erbα–FITC-DNA binding, fluorescence polarization, 90 min. actives 0.79% (n = 370,000). activity, % at 10 µM. P20393;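 active = activity above about 14%, limit read from the data; passing the limit was not always enough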;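 also: 0% = DMSO wells with 35 nM protein and 100% = DMSO wells with 750 nM protein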
hgDAF12 conf: hgDAF-12 agonism, confirmation assay | HEK293 GAL4-hgDAF12 luciferase reporter, agonist mode; percent of butyrate response | shares compounds with hgDAF12 agonist | activation, % at 6.8 µM | actives 80% (n = 3,300);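 active = mean activation over triplicate wells above the hit cutoff derived from the earlier primary screen, cut at about 11% in these data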;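 also: 0% = DMSO low control and 100% = 2 mM sodium butyrate high control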
LXR ag 2: LXR-beta agonism as DAF-12 counter-screen. shares compounds with hgDAF12 agonist. 3,300 tested, under 10 active. HEK293 Gal4-LXR luciferase reporter, 24 h. activation, % at 6.8 µM;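 active = mean activation of the triplicate above a set limit carried over from the primary screen, none filed active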
Rev-erbA confirm: Rev-erb alpha (human) modulation, hit confirmation; shares compounds with Rev-erbA mod; Rev-erb alpha FITC-DNA binding, fluorescence polarization, 90 min; activation, % at 25 µM; actives 61% (n = 3,000);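 active = activation at or above a set limit, or at least 3 SD above the negative control mean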;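 also: 0% = 35 nM protein with DMSO and 100% = 750 nM protein high control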
RORg DNA counter: RORgamma DNA-binding activity, dose-response counter-screen | shares compounds with Rev-erbA mod | purified RORgamma protein-FITC-DNA binding, fluorescence polarization | IC50, µM | actives 8% (n = 910);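 active = Compounds whose fitted half-maximal concentration for disrupting protein-DNA binding is below 10 micromolar; the record names Rev-erb in its text, so the target is in doubt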
Starred values were filed as active, the others as inactive; i = inactive; x = not tested or not shown.

SMILES	hgDAF12 agonist	DAX1 inh-1	DAX1 inh-2	hcDAF12 agonist	ssDAF-12 act	Rev-erbA mod	Rev-erbA confirm	others
Cc1c(N=Nc2c(O)n(-c3ccc(Br)cc3)c(=O)[nH]c2=O)c(=O)n(-c2ccccc2)n1C	-2.3	0.5	2.4	-0.5	-0.8	5.1	x
CCCCCCn1c(O)c(C=Nc2ccccc2N2CCOCC2)c(=O)[nH]c1=S	-2.4	0.1	x	-0.6	-1.4	53.5*	4.9
O=C(/C=C/c1c[nH]c2ccccc12)c1c(O)n(CCc2ccccc2)c(=O)[nH]c1=O	2.6	0.1	x	4.0	0.8	38.8*	2.8
N#Cc1c(Br)n(C2OC(CO)C(O)C2O)c2ncnc(N)c12 (configuration not stated)	17.9*	0.4	7.6*	1.5	-0.7	1.3	x	hgDAF12 conf=10.4;LXR ag 2=0.6
CCOc1cc(C)cc2oc(=O)c3c(c12)CCCC3	0.0	-1.0	0.1	0.0	0.1	27.1*	2.0
CN1C(=O)C(=Cc2ccc(N3CCOCC3)o2)C(=O)N(C)C1=S	0.1	-0.3	2.0	-0.4	-0.6	39.0*	44.2*	RORg DNA counter=>40
CN1C(=O)/C(=C\c2ccc(N3CCCCC3)o2)C(=O)NC1=S	4.2	0.9	2.9	1.3	-0.5	109.9*	132.5*	RORg DNA counter=i
CN1CC[C@@H]2CN[C@H](c3ccccc3)C[C@@H]21	-0.9	0.1	x	-0.1	-0.2	-9.7	x
Nc1c2c(nc3sc4c(c13)CCCC4)CCCCC2	14.3*	2.4	3.0	3.2	-0.4	-10.2	x	hgDAF12 conf=17.6*;LXR ag 2=0.9
N#Cc1ccccc1Cn1cc(C(=O)c2cccs2)c2ccccc21	-2.5	0.4	-0.9	0.0	-0.9	25.0*	10.4
CCOc1ccc(N2C(=O)NC(=O)/C(=C\c3ccc(N4CCCCC4)o3)C2=O)cc1	2.2	-0.1	-0.6	0.2	-1.1	28.9*	32.8*
O=c1[nH]c(O)c(N=Nc2cc([N+](=O)[O-])ccc2O)c(=O)[nH]1	3.6	-0.1	0.3	-0.4	-0.9	19.8*	7.2
O=[N+]([O-])c1ccc(O)c([N+](=O)[O-])c1	-2.7	1.0	-0.7	-0.8	0.4	-2.0	x
COC(=O)C1=C(C)OC(N)=C(C#N)C12C(=O)Nc1ccccc12 (configuration not stated)	0.3	0.1	0.6	1.2	-1.0	3.5	x
CCCCCCCn1c(=O)c(C(=O)Nc2cnccn2)c(O)c2ccccc21	-0.5	-0.2	-0.5	2.7	-0.8	47.9*	43.1*	RORg DNA counter=>40
O=C(NCCN1CCC2(CC1)C(=O)NCN2c1ccccc1)c1ccccc1F	0.3	0.2	x	0.5	-1.4	1.4	x
COc1cccc([C@]2(O)CCCC[C@H]2CN(C)C)c1	x	x	x	x	x	-13.9	x
CCCCCn1c(=O)c(C(=O)Nc2ccccc2S(N)(=O)=O)c(O)c2ccccc21	4.1	-0.3	0.9	-0.6	0.0	42.9*	17.8
COC(=O)C1=C(c2ccc(F)cc2F)C[C@@H]2CC[C@H]1N2C(=O)NCCCOC(C)C	1.5	0.0	2.3	-0.9	-1.1	19.4*	-0.1
COc1ccc(CCn2c(O)c(C=Nc3ccc(F)cc3)c(=O)[nH]c2=O)cc1OC	-0.9	-0.1	x	1.1	-1.4	130.3*	69.1*	RORg DNA counter=i
CCCCCn1c(=O)c(C(=O)Nc2cnccn2)c(O)c2ccccc21	3.6	0.6	1.6	2.9	0.4	4.0	x
CN1CCN(c2c(N)c(=O)oc3ccccc23)CC1	-0.5	1.9	-0.3	0.9	-1.5	4.7	x
CCCCN1CCN(C(=O)COc2cc(=O)n(C)c3ccccc23)CC1	-4.2	-0.3	x	4.2	-1.4	-5.1	x
COC(=O)c1cccc(N=Cc2c(O)n(Cc3ccc(F)cc3)c(=O)[nH]c2=O)c1	0.6	0.5	x	0.8	-1.0	615.7*	21.6*
CCCCn1c(O)c(/C=N/N2CCOCC2)c(=O)[nH]c1=S	0.9	-0.2	0.5	0.9	-0.2	3.2	x
SMILES	hgDAF12 agonist	DAX1 inh-1	DAX1 inh-2	hcDAF12 agonist	ssDAF-12 act	Rev-erbA mod	Rev-erbA confirm	others
CC(C)(C)c1ccc(O)cc1	x	x	x	x	x	-1.6	x
CN1/C(=C\C=C2C(=O)NC(=O)NC2=O)C(C)(C)c2ccccc21	-0.7	0.1	0.3	-1.3	-1.6	19.7*	-1.1
O=C(c1cc2cc3ccc(Cl)cc3nc2o1)N1CCC2(CC1)OCCO2	-1.2	-0.5	0.5	-0.4	-0.3	1.8	x
Cc1ccc(N)c(C(=O)c2ccc(Br)cc2)c1	6.1	-0.5	0.9	-0.3	-1.1	7.2	x
COC(=O)C1=C[C@H]([C@@H](C)[C@H](OC)c2ccccc2Br)[C@@H]2[C@H]1c1ccccc1N2C	-0.7	-0.6	x	-1.2	-1.1	6.6	x
CCOc1cc(C=C2C(=O)NC(=O)NC2=O)ccc1OS(=O)(=O)c1ccccc1	x	x	0.5	x	x	x	x
